# Results as given in the supplement of paper PMC4466140.
# Target: AgAbp1
# Assay: SPOT peptide array binding signal intensity (averaged, normalized) (arbitrary units (background-subtracted, floor 0; scale differs between SH3 domains)); higher = stronger binding of the SH3 domain to the peptide
# How it was run: (§1)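 Spot intensities were captured after detection with anti-GST antibody, an HRP-linked anti-mouse secondary and luminol, and quantified with Genespotter. The probes were GST-fused SH3 domains from four yeast species, produced in E. coli BL21(DE3), purified on glutathione Sepharose and incubated at 10 μg/ml overnight at 4°C on cellulose-bound synthetic 15-mer peptides with cysteines replaced by serines. Binding signal is the normalized, background-subtracted spot intensity averaged over replicates, and its arbitrary units differ between domains.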
row,Binder,SPOT peptide array binding signal intensity
1,RRGPAPPPPPRASRP,181

# Target: AgBbc1
# Assay: as above
# How it was run: as §1
row,Binder,SPOT peptide array binding signal intensity
1,RRGPAPPPPPRASRP,646

# Target: AgBem1-D1
# Assay: as above
# How it was run: as §1
row,Binder,SPOT peptide array binding signal intensity
1,RRGPAPPPPPRASRP,410

# Target: AgBzz1-D1
# Assay: as above
# How it was run: as §1
row,Binder,SPOT peptide array binding signal intensity
1,RRGPAPPPPPRASRP,582

# Target: AgBzz1-D2
# Assay: as above
# How it was run: as §1
row,Binder,SPOT peptide array binding signal intensity
1,RRGPAPPPPPRASRP,164

# Target: AgCyk3
# Assay: as above
# How it was run: as §1
row,Binder,SPOT peptide array binding signal intensity
1,RRGPAPPPPPRASRP,2

# Target: AgFus1
# Assay: as above
# How it was run: as §1
row,Binder,SPOT peptide array binding signal intensity
1,RRGPAPPPPPRASRP,23

# Target: AgHof1
# Assay: as above
# How it was run: as §1
row,Binder,SPOT peptide array binding signal intensity
1,RRGPAPPPPPRASRP,63.8

# Target: AgHse1
# Assay: as above
# How it was run: as §1
row,Binder,SPOT peptide array binding signal intensity
1,RRGPAPPPPPRASRP,32.5

# Target: AgLsb1
# Assay: as above
# How it was run: as §1
row,Binder,SPOT peptide array binding signal intensity
1,RRGPAPPPPPRASRP,80.2

# Target: AgLsb4
# Assay: as above
# How it was run: as §1
row,Binder,SPOT peptide array binding signal intensity
1,RRGPAPPPPPRASRP,485

# Target: AgMyo5
# Assay: as above
# How it was run: as §1
row,Binder,SPOT peptide array binding signal intensity
1,RRGPAPPPPPRASRP,89

# Target: AgNbp2
# Assay: as above
# How it was run: as §1
row,Binder,SPOT peptide array binding signal intensity
1,RRGPAPPPPPRASRP,205

# Target: AgRvs167
# Assay: as above
# How it was run: as §1
row,Binder,SPOT peptide array binding signal intensity
1,RRGPAPPPPPRASRP,339

# Target: AgSho1
# Assay: as above
# How it was run: as §1
row,Binder,SPOT peptide array binding signal intensity
1,RRGPAPPPPPRASRP,13

# Target: AgSla1-D1-D2
# Assay: as above
# How it was run: as §1
row,Binder,SPOT peptide array binding signal intensity
1,RRGPAPPPPPRASRP,21

# Target: AgSla1-D3
# Assay: as above
# How it was run: as §1
row,Binder,SPOT peptide array binding signal intensity
1,RRGPAPPPPPRASRP,14

# Target: CaAbp1-D1
# Assay: as above
# How it was run: as §1
row,Binder,SPOT peptide array binding signal intensity
1,RRGPAPPPPPRASRP,1290

# Target: CaAbp1-D2
# Assay: as above
# How it was run: as §1
row,Binder,SPOT peptide array binding signal intensity
1,RRGPAPPPPPRASRP,281

# Target: CaBbc1
# Assay: as above
# How it was run: as §1
row,Binder,SPOT peptide array binding signal intensity
1,RRGPAPPPPPRASRP,1160

# Target: CaBem1-D1
# Assay: as above
# How it was run: as §1
row,Binder,SPOT peptide array binding signal intensity
1,RRGPAPPPPPRASRP,1890

# Target: CaBzz1-D1
# Assay: as above
# How it was run: as §1
row,Binder,SPOT peptide array binding signal intensity
1,RRGPAPPPPPRASRP,3450

# Target: CaBzz1-D2
# Assay: as above
# How it was run: as §1
row,Binder,SPOT peptide array binding signal intensity
1,RRGPAPPPPPRASRP,2600

# Target: CaCyk3
# Assay: as above
# How it was run: as §1
row,Binder,SPOT peptide array binding signal intensity
1,RRGPAPPPPPRASRP,216

# Target: CaFus1
# Assay: as above
# How it was run: as §1
row,Binder,SPOT peptide array binding signal intensity
1,RRGPAPPPPPRASRP,124

# Target: CaHof1
# Assay: as above
# How it was run: as §1
row,Binder,SPOT peptide array binding signal intensity
1,RRGPAPPPPPRASRP,6.5

# Target: CaHse1
# Assay: as above
# How it was run: as §1
row,Binder,SPOT peptide array binding signal intensity
1,RRGPAPPPPPRASRP,6.75

# Target: CaLsb1
# Assay: as above
# How it was run: as §1
row,Binder,SPOT peptide array binding signal intensity
1,RRGPAPPPPPRASRP,0.75

# Target: CaLsb4
# Assay: as above
# How it was run: as §1
row,Binder,SPOT peptide array binding signal intensity
1,RRGPAPPPPPRASRP,1000

# Target: CaMyo5
# Assay: as above
# How it was run: as §1
row,Binder,SPOT peptide array binding signal intensity
1,RRGPAPPPPPRASRP,9

# Target: CaNbp2
# Assay: as above
# How it was run: as §1
row,Binder,SPOT peptide array binding signal intensity
1,RRGPAPPPPPRASRP,209

# Target: CaRvs167
# Assay: as above
# How it was run: as §1
row,Binder,SPOT peptide array binding signal intensity
1,RRGPAPPPPPRASRP,805

# Target: CaRvs167-3
# Assay: as above
# How it was run: as §1
row,Binder,SPOT peptide array binding signal intensity
1,RRGPAPPPPPRASRP,11

# Target: CaSho1
# Assay: as above
# How it was run: as §1
row,Binder,SPOT peptide array binding signal intensity
1,RRGPAPPPPPRASRP,18.5

# Target: CaSla1-D1-D2
# Assay: as above
# How it was run: as §1
row,Binder,SPOT peptide array binding signal intensity
1,RRGPAPPPPPRASRP,2130

# Target: CaSla1-D3
# Assay: as above
# How it was run: as §1
row,Binder,SPOT peptide array binding signal intensity
1,RRGPAPPPPPRASRP,143

# Target: ScAbp1
# Assay: as above
# How it was run: as §1
row,Binder,SPOT peptide array binding signal intensity
1,RRGPAPPPPPRASRP,272

# Target: ScBbc1
# Assay: as above
# How it was run: as §1
row,Binder,SPOT peptide array binding signal intensity
1,RRGPAPPPPPRASRP,150

# Target: ScBem1-D1
# Assay: as above
# How it was run: as §1
row,Binder,SPOT peptide array binding signal intensity
1,RRGPAPPPPPRASRP,6

# Target: ScBzz1-D1
# Assay: as above
# How it was run: as §1
row,Binder,SPOT peptide array binding signal intensity
1,RRGPAPPPPPRASRP,457

# Target: ScBzz1-D2
# Assay: as above
# How it was run: as §1
row,Binder,SPOT peptide array binding signal intensity
1,RRGPAPPPPPRASRP,68.5

# Target: ScCyk3
# Assay: as above
# How it was run: as §1
row,Binder,SPOT peptide array binding signal intensity
1,RRGPAPPPPPRASRP,16

# Target: ScFus1
# Assay: as above
# How it was run: as §1
row,Binder,SPOT peptide array binding signal intensity
1,RRGPAPPPPPRASRP,12.5

# Target: ScHof1
# Assay: as above
# How it was run: as §1
row,Binder,SPOT peptide array binding signal intensity
1,RRGPAPPPPPRASRP,12.2

# Target: ScHse1
# Assay: as above
# How it was run: as §1
row,Binder,SPOT peptide array binding signal intensity
1,RRGPAPPPPPRASRP,28.5

# Target: ScLsb1
# Assay: as above
# How it was run: as §1
row,Binder,SPOT peptide array binding signal intensity
1,RRGPAPPPPPRASRP,132

# Target: ScLsb2
# Assay: as above
# How it was run: as §1
row,Binder,SPOT peptide array binding signal intensity
1,RRGPAPPPPPRASRP,54

# Target: ScLsb3
# Assay: as above
# How it was run: as §1
row,Binder,SPOT peptide array binding signal intensity
1,RRGPAPPPPPRASRP,1380

# Target: ScLsb4
# Assay: as above
# How it was run: as §1
row,Binder,SPOT peptide array binding signal intensity
1,RRGPAPPPPPRASRP,892

# Target: ScMyo3
# Assay: as above
# How it was run: as §1
row,Binder,SPOT peptide array binding signal intensity
1,RRGPAPPPPPRASRP,160

# Target: ScMyo5
# Assay: as above
# How it was run: as §1
row,Binder,SPOT peptide array binding signal intensity
1,RRGPAPPPPPRASRP,279

# Target: ScNbp2
# Assay: as above
# How it was run: as §1
row,Binder,SPOT peptide array binding signal intensity
1,RRGPAPPPPPRASRP,158

# Target: ScPex13
# Assay: as above
# How it was run: as §1
row,Binder,SPOT peptide array binding signal intensity
1,RRGPAPPPPPRASRP,1150

# Target: ScRvs167
# Assay: as above
# How it was run: as §1
row,Binder,SPOT peptide array binding signal intensity
1,RRGPAPPPPPRASRP,2010

# Target: ScSho1
# Assay: as above
# How it was run: as §1
row,Binder,SPOT peptide array binding signal intensity
1,RRGPAPPPPPRASRP,668

# Target: ScSla1-D1-D2
# Assay: as above
# How it was run: as §1
row,Binder,SPOT peptide array binding signal intensity
1,RRGPAPPPPPRASRP,4710

# Target: ScSla1-D3
# Assay: as above
# How it was run: as §1
row,Binder,SPOT peptide array binding signal intensity
1,RRGPAPPPPPRASRP,8.25

# Target: SpAbp1-D1
# Assay: as above
# How it was run: as §1
row,Binder,SPOT peptide array binding signal intensity
1,RRGPAPPPPPRASRP,726

# Target: SpBbc1
# Assay: as above
# How it was run: as §1
row,Binder,SPOT peptide array binding signal intensity
1,RRGPAPPPPPRASRP,24

# Target: SpBzz1-D1
# Assay: as above
# How it was run: as §1
row,Binder,SPOT peptide array binding signal intensity
1,RRGPAPPPPPRASRP,1820

# Target: SpBzz1-D2
# Assay: as above
# How it was run: as §1
row,Binder,SPOT peptide array binding signal intensity
1,RRGPAPPPPPRASRP,340

# Target: SpCyk3
# Assay: as above
# How it was run: as §1
row,Binder,SPOT peptide array binding signal intensity
1,RRGPAPPPPPRASRP,13

# Target: SpHof1
# Assay: as above
# How it was run: as §1
row,Binder,SPOT peptide array binding signal intensity
1,RRGPAPPPPPRASRP,52

# Target: SpHof1-2
# Assay: as above
# How it was run: as §1
row,Binder,SPOT peptide array binding signal intensity
1,RRGPAPPPPPRASRP,27.8

# Target: SpHof1-3
# Assay: as above
# How it was run: as §1
row,Binder,SPOT peptide array binding signal intensity
1,RRGPAPPPPPRASRP,420

# Target: SpHse1
# Assay: as above
# How it was run: as §1
row,Binder,SPOT peptide array binding signal intensity
1,RRGPAPPPPPRASRP,37.8

# Target: SpLsb1
# Assay: as above
# How it was run: as §1
row,Binder,SPOT peptide array binding signal intensity
1,RRGPAPPPPPRASRP,107

# Target: SpLsb4
# Assay: as above
# How it was run: as §1
row,Binder,SPOT peptide array binding signal intensity
1,RRGPAPPPPPRASRP,1730

# Target: SpMyo1
# Assay: as above
# How it was run: as §1
row,Binder,SPOT peptide array binding signal intensity
1,RRGPAPPPPPRASRP,391

# Target: SpNbp2
# Assay: as above
# How it was run: as §1
row,Binder,SPOT peptide array binding signal intensity
1,RRGPAPPPPPRASRP,15.5

# Target: SpPex13
# Assay: as above
# How it was run: as §1
row,Binder,SPOT peptide array binding signal intensity
1,RRGPAPPPPPRASRP,2

# Target: SpRvs167
# Assay: as above
# How it was run: as §1
row,Binder,SPOT peptide array binding signal intensity
1,RRGPAPPPPPRASRP,2270

# Target: SpSla1-D1-D2
# Assay: as above
# How it was run: as §1
row,Binder,SPOT peptide array binding signal intensity
1,RRGPAPPPPPRASRP,571

# Target: SpSla1-D3
# Assay: as above
# How it was run: as §1
row,Binder,SPOT peptide array binding signal intensity
1,RRGPAPPPPPRASRP,≤ 0
